Pf Dd2 growth – P. falciparum Dd2 growth inhibition. SYBR Green, 72 h; stronger effect = lower value. activity change, % at 10 µM. actives 2.3% (n = 94,000); in the data active means activity change below about -80%; inconclusive means no clear call, values can overlap the other calls
C diff HTS – C. difficile growth inhibition. Clostridium difficile clinical isolate growth, OD600, 24 h; stronger effect = lower value. growth activity, negative = inhibition, % at 16 µg/mL (by protocol). actives 0.25% (n = 86,000). AID 1259249;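 active means mean growth activity at or below -80% and every replicate also at or below -80%; inconclusive means mean at or below -80% but some replicate above -80%; inactive means mean growth activity above -80%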
T cruzi growth-1 – inhibitors of T. cruzi proliferation. T. cruzi beta-gal in NIH3T3, GalScreen luminescence, 90 h. inhibition, % at 8.34 µM. actives 5.9% (n = 77,000). AID 624255;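 active means mean inhibition above about 93%, with at least 55% of replicates each passing it, limit read from the data, passing the limit was not always enough; inconclusive means only one of those two conditions holds; inactive means neither condition holds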
T cruzi growth-2 – Trypanosoma cruzi proliferation inhibition; T. cruzi beta-gal in NIH3T3, GalScreen luminescence, 90 h; shares compounds with T cruzi growth-1; actives 72% (n = 5,600); inhibition, % at 8.35 µM;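 active means mean replicate inhibition above about 95% and at least 55% of replicates individually reaching it, limit read from the data; inconclusive means only one of the two criteria is met; inactive means neither criterion is met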
T cruzi growth-3 – inhibitors of T. cruzi proliferation. shares compounds with T cruzi growth-1. inhibition, % at 2.09 µM. T. cruzi beta-gal in NIH3T3, GalScreen luminescence, 90 h. actives 21% (n = 5,600);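 active means mean inhibition above about 95%, with at least 55% of replicates also reaching it, limit read from the data; inconclusive means meets just one of the two conditions; inactive means meets neither condition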
3T3 cytotox – kills mouse NIH/3T3 fibroblasts. shares compounds with T cruzi growth-1. NIH/3T3 viability, CellTiter-Glo ATP luminescence, 90 h. cytotoxicity (signal decrease), % at 8.35 µM. actives 14% (n = 5,600). AID 651742;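 active means mean signal decrease across replicates above about 35% based on untreated-well scatter, with enough replicates individually passing, limit read from the data; inconclusive means no rule stated though some were filed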
NIH3T3 tox 2 – NIH/3T3 (mouse) viability loss; shares compounds with T cruzi growth-1; NIH/3T3 viability, CellTiter-Glo ATP luminescence, 90 h; inhibition, % at 24.9 µM; actives 56% (n = 5,600);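 active means mean loss of cell viability signal at or above a set limit, and enough replicates individually reaching it; inconclusive means meets only the mean limit or only the replicate share; inactive means meets neither condition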
Hits are given with their value; – = inactive; ? = inconclusive; · = not tested or not shown. Rows were chosen to be rich in hits. Some 6.7% of all compounds tested hit in one or more screens of this group.

SMILES | Pf Dd2 growth | C diff HTS | T cruzi growth-1 | T cruzi growth-2 | T cruzi growth-3 | 3T3 cytotox | NIH3T3 tox 2
COc1cccc(S(=O)(=O)Nc2ccc3c(c2)[C@@H]2C[C@@H](CC(=O)NCCc4ccccc4)O[C@@H](CO)[C@@H]2O3)c1 | – | · | – | · | · | · | ·
CCCNC(=O)N1[C@H](CO)[C@H](c2ccccc2)[C@@H]1CNC(=O)c1cccc(F)c1 | – | – | 97.9 | – | – | – | –
CCCC#Cc1ccc2c(c1)O[C@H](CN(C)C(=O)NC(C)C)[C@@H](C)CN([C@H](C)CO)S2(=O)=O | – | – | – | · | · | · | ·
COc1ccc2c3c([nH]c2c1)[C@H](CO)N(C(=O)c1ccc(F)cc1)CC31CN(C)C1 | – | – | · | · | · | · | ·
O=C(C[C@@H]1C[C@H]2c3cc(NC(=O)Cc4ccncc4)ccc3O[C@H]2[C@@H](CO)O1)NCc1cccnc1 | – | – | – | · | · | · | ·
Cc1noc(C)c1NC(=O)Nc1ccc2c(c1)CC(=O)N([C@@H](C)CO)C[C@H](C)[C@@H](CN(C)C(=O)Nc1ccccc1)O2 | – | – | – | · | · | · | ·
CC=Cc1ccc2n(c1=O)C[C@H]1[C@H](CO)[C@@H](C(=O)NCCC)[C@@H]2N1CC1CC1 (mixture of isomers) | – | – | 101.5 | – | – | – | –
O=C(c1ccccn1)N1CC[C@H]2[C@H](CO)Nc3ccc(-c4ccccc4)cc3[C@H]21 | – | – | 99 | ? | – | – | –
O=C(NC1CCCCC1)[C@@H]1[C@@H](CO)[C@@H]2Cn3c(ccc(-c4ccccc4)c3=O)[C@H]1N2 | – | – | · | · | · | · | ·
C[C@@H]1CN([C@H](C)CO)C(=O)c2cc(C#Cc3ccccn3)cnc2O[C@@H]1CN(C)Cc1cncnc1 | – | – | – | · | · | · | ·
CN1c2ccc(C3=CCCCC3)cc2[C@@H]2[C@@H](CCN2C(=O)C2CCOCC2)[C@H]1CO | – | – | 105 | 102 | – | – | –
CC(C)C#Cc1cnc2c(c1)C(=O)N([C@@H](C)CO)C[C@H](C)[C@@H](CN(C)C(=O)Nc1cc(F)ccc1F)O2 | · | – | – | · | · | · | ·
C[C@H](CO)N1C[C@H](C)[C@H](CN(C)S(=O)(=O)c2ccccc2F)Oc2cc(C#Cc3ccccc3)ccc2S1(=O)=O | – | – | 125 | 110 | – | – | –
C[C@@H]1CN([C@@H](C)CO)S(=O)(=O)c2ccc(-c3ccncc3)cc2O[C@H]1CN(C)C(=O)c1ccc2c(c1)OCO2 | – | – | 106.1 | 99.1 | – | – | –
C[C@H](CO)N1C[C@H](C)[C@@H](CN(C)Cc2ccc(Cl)c(Cl)c2)Oc2ccc(NC(=O)c3ccncc3)cc2C1=O | – | – | – | · | · | · | ·
COc1cccc(NC(=O)N(C)C[C@H]2Oc3cc(C#Cc4ccccc4)ccc3S(=O)(=O)N([C@H](C)CO)C[C@@H]2C)c1 | -84 | – | 94 | 113 | – | – | –
O=C(C[C@@H]1CC[C@@H]2[C@H](COC[C@@H](O)CN2S(=O)(=O)c2cccc(F)c2)O1)Nc1ccc(-c2ccccc2)cc1 | – | – | – | · | · | · | ·
C/C=C/c1cnc2c(c1)C(=O)N([C@@H](C)CO)C[C@H](C)[C@H](CN(C)Cc1ccc3c(c1)OCO3)O2 | – | – | · | · | · | · | ·
C[C@@H]1CCCCO[C@H](CN(C)S(=O)(=O)c2cccs2)[C@@H](C)CN([C@H](C)CO)C(=O)c2cc(NC(=O)NC3CCCCC3)ccc2O1 | – | – | – | · | · | · | ·
CN1C(=O)c2cc(NC(=O)c3cnccn3)ccc2OC[C@@H]2O[C@@H](CC(=O)N[C@@H]3CCN(Cc4ccccc4)C3)CC[C@H]21 | – | – | 101 | 101 | – | – | –

Screens: PubChem, Broad Institute
